From PubChem BioAssay (NCATS)
Results filed as inconclusive are left out. Activity calls are given as the source filed them. Unless noted, calls follow the shape of the dose curve; as a rule, active = well fitted curve in the direction sought with a large enough effect; inconclusive = small, poorly fitted or top-dose-only effect, or another doubt; inactive = no such curve, though single readings can be large; an effect the other way counts as inactive or inconclusive.

Tests used:
[1] = system: Zika virus NS2B-NS3 protease; assay: Primary screen GU AMC qHTS for Zika virus inhibitors (AID 1347154);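 also: 0% = no-inhibitor control and -100% = no-enzyme control; nearly all actives have a fitted effect of over 70% in size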
Procedure, shortened: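 Unlinked Zika NS2B hydrophilic domain/NS3 protease domain noncovalent complex (25 nM final) in 10 mM Tris-HCl pH 8.0, 0.01% Tween 20, with AMC peptide substrate. Fluorescence (ex 340, em 450 nm) change over 15 min, room temperature; percent inhibition fitted to 4-parameter Hill equation.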

[2] = biological target: Glucocorticoid receptor (Homo sapiens) (UniProt P04150); assay: GR-GFP Redistribution (AID 450;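 active = compounds whose dose series gives a full or clear partial fitted curve of increased nuclear translocation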; also: potency is read from the fitted curve at half-maximal effect); conditions: U2OS GR-GFP nuclear translocation, laser cytometry, 2 h
Glucocorticoid receptor (Homo sapiens), sequence (P04150 whole entry, looked up, the tested form may be a part): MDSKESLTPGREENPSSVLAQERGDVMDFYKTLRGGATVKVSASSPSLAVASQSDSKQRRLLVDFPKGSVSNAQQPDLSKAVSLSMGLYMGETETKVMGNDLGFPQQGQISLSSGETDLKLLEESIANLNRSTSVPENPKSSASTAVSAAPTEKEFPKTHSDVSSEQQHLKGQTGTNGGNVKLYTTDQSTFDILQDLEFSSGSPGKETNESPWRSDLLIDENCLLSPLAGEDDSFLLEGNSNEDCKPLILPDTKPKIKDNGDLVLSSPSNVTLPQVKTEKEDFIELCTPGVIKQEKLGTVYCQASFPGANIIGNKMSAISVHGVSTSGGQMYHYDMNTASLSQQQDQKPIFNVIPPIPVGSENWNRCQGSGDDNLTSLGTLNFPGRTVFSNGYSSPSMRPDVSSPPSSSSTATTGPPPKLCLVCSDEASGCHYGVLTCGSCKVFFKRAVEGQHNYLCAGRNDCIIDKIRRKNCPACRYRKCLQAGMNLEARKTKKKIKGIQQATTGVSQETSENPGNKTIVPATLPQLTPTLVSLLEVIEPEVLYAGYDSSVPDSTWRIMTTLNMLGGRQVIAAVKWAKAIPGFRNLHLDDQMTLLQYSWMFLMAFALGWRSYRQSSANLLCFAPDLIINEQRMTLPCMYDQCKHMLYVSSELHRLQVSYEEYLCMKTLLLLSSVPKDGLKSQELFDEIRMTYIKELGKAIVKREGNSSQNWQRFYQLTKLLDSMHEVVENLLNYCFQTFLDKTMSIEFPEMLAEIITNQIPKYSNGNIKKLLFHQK

[3] = biological target: Glucocorticoid receptor (Homo sapiens) (UniProt P04150); assay: GR-EFC Redistribution (AID 451; calls by dose curve; also: potency is read from the fitted curve at half-maximal effect); conditions: CHO-K1 GR-EFC translocation, beta-gal luminescence, 2 h
Procedure, shortened: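 CHO-K1 cells stably expressing nuclear-localized β-gal enzyme acceptor and GR fused C-terminally to the enzyme donor fragment; ligand-driven nuclear translocation restores β-gal by complementation. Compounds titrated up to 46 uM final, 2 h at 37 °C; luminescence read.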

[4] = biological target: Mitogen-activated protein kinase 10 (Mus musculus) (UniProt Q61831); assay: JNK3 AlphaScreen Assay (AID 530; active = well fitted curve in either direction with a large enough effect, not every such curve was filed as active;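 also: kinase came from lysate of stimulated human HepG2 cells; signal reports phosphorylation of biotinylated GST-cJun 1-79 at Ser73 with 10 µM ATP; series mostly up to about 57 µM; % is scaled to controls: 0 for no effect and ±100 for the full control effect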)
Procedure, shortened: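 JNK3 came from HepG2 lysates pre-activated with IL-1beta and TNF-alpha and phosphorylated biotinylated GST-cJun (1-79) at 10 uM ATP, pH 7.6, room temperature. Compounds were titrated. AlphaScreen signal used anti-phospho-cJun (Ser73) antibody.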

[5] = Validation of Assay for Modulators of Lamin A Splicing (AID 1459; active = well fitted curve in the direction sought with a large enough effect in the signal ratio; the % refers to the signal ratio;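 also: cells exposed to compound for two days before reading; 0% is about no effect; ratio rise marks activators and ratio drop marks inhibitors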)
Procedure, shortened: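 Splicing correction is reported by an EGFP-containing lamin A minigene in stably transfected S3 HeLa cells, while DsRed2 controls for viability and nonspecific signal. Cells are exposed to compounds for 48 hrs before the GFP over RFP ratio is taken.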

[6] = biological target: DNA repair nuclease/redox regulator APEX1 (Homo sapiens) (UniProt P27695); assay: qHTS Validation Assay for Inhibitors of the Human Apurinic/apyrimidinic Endonuclease 1 (APE1) (AID 1705;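 also: TAMRA fluorescence gain over two minutes as APE1 cuts a quenched THF abasic duplex; series mostly up to about 57 µM; % is scaled to controls: 0 for no effect and ±100 for the full control effect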)
DNA repair nuclease/redox regulator APEX1 (Homo sapiens), sequence (P27695 whole entry, looked up): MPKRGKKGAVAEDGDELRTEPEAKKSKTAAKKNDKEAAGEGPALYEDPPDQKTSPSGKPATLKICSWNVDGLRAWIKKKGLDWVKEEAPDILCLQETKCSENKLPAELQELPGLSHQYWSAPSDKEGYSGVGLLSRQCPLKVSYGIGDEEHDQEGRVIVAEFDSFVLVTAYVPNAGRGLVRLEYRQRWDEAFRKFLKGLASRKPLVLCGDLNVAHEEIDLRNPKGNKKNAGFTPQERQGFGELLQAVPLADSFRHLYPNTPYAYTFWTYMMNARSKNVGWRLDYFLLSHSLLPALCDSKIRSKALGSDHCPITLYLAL
Procedure, shortened: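 Endonuclease activity of human APE1 is followed as dequenching when the enzyme incises a tetrahydrofuran abasic site in a short duplex labelled 5'-TAMRA/3'-BHQ-2 (50 nM final), after 15 min enzyme–compound preincubation at room temperature.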

[7] = qHTS for differential inhibitors of proliferation of Plasmodium falciparum line 7G8 (AID 1815);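 also: potency is read from the fitted curve at half-maximal effect; parasite growth measured after three days of incubation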
[8] = qHTS for differential inhibitors of proliferation of Plasmodium falciparum line GB4 (AID 1816); conditions: Potency: Plasmodium falciparum GB4 proliferation inhibition;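 also: potency is read from the fitted curve at half-maximal effect; parasite growth measured after 72 h incubation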
[9] = qHTS for differential inhibitors of proliferation of Plasmodium falciparum line 3D7 (AID 1876); also: potency is read from the fitted curve at half-maximal effect
[10] = qHTS for differential inhibitors of proliferation of Plasmodium falciparum line D10 (AID 1877);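 also: potency is read from the fitted curve at half-maximal effect; parasites grown with compound for 72 h before DNA staining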
[11] = qHTS for differential inhibitors of proliferation of Plasmodium falciparum line W2 (AID 1883); conditions: Potency: Plasmodium falciparum W2 proliferation inhibition;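 also: potency is read from the fitted curve at half-maximal effect; parasites grown with compound for 72 h before lysis and staining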
[12] = qHTS for differential inhibitors of proliferation of Plasmodium falciparum line HB3 (AID 1886); conditions: Potency: Plasmodium falciparum HB3 proliferation inhibition;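 also: potency is read from the fitted curve at half-maximal effect; parasites grown with compound for 72 h before SYBR Green readout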
[13] = biological target: ATP-dependent DNA helicase Q1 (Homo sapiens) (UniProt P46063); assay: qHTS Validation Assay for Inhibitors of RecQ-Like Dna Helicase 1 (RECQ1) (AID 2353);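 also: plate controls were DMSO vehicle for no effect and enzyme-free control for full effect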
ATP-dependent DNA helicase Q1 (Homo sapiens), sequence (P46063 whole entry, looked up): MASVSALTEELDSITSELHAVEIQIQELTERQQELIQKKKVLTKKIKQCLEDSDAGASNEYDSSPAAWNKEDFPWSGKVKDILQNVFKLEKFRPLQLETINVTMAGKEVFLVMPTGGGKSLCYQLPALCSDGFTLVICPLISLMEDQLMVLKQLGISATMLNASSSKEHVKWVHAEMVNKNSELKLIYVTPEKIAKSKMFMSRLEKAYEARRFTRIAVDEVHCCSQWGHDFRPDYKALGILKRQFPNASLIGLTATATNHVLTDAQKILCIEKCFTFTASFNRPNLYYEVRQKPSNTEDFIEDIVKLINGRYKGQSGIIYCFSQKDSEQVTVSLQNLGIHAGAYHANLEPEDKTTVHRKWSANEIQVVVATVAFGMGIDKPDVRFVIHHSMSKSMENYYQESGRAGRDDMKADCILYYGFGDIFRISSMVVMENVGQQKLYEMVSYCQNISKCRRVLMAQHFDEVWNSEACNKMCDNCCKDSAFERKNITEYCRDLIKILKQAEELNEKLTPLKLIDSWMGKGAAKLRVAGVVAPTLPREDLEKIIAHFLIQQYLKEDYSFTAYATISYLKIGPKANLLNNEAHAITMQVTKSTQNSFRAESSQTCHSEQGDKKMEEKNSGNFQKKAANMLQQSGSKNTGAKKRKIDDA
Procedure, shortened: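 50 nM RECQ1T1 preincubated 15 min with compound in Tris pH 8.0 buffer with MgCl2, DTT, Tween-20 and 2.5 ug/ml poly(dI-dC); started with 200 nM TAMRA/BHQ-2 forked duplex and 2 mM ATP. Unwinding read as fluorescence (525/598 nm), two reads 2 h apart.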

[14] = biological target: M-phase phosphoprotein 8 (Homo sapiens) (UniProt Q99549); assay: qHTS Validation Assay for Inhibitors for MPP8 Chromodomain Interactions with Methylated Histone Tails (AID 488949);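 also: AlphaScreen signal from MPP8 chromodomain bound to biotinylated H3K9me3 peptide; top concentration of the series differs between compounds; % is scaled to controls: 0 for no effect and ±100 for the full control effect; nearly all actives have a fitted effect of over 55% in size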
Procedure, shortened: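 Disruption of the preformed MPP8–trimethyl-H3K9 peptide complex (both 50 nM, 30 min, RT) is measured after 30 min compound exposure, using AlphaScreen proximity beads; aurintricarboxylic acid titration serves as plate control.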

[15] = biological target: Thyrotropin receptor (Homo sapiens) (UniProt P16473); assay: qHTS Assay for Antagonists of the Thyroid Stimulating Hormone Receptor (AID 488980); also: series mostly up to about 58 µM; 0% is about no effect
Thyrotropin receptor (Homo sapiens), sequence (P16473 whole entry, looked up): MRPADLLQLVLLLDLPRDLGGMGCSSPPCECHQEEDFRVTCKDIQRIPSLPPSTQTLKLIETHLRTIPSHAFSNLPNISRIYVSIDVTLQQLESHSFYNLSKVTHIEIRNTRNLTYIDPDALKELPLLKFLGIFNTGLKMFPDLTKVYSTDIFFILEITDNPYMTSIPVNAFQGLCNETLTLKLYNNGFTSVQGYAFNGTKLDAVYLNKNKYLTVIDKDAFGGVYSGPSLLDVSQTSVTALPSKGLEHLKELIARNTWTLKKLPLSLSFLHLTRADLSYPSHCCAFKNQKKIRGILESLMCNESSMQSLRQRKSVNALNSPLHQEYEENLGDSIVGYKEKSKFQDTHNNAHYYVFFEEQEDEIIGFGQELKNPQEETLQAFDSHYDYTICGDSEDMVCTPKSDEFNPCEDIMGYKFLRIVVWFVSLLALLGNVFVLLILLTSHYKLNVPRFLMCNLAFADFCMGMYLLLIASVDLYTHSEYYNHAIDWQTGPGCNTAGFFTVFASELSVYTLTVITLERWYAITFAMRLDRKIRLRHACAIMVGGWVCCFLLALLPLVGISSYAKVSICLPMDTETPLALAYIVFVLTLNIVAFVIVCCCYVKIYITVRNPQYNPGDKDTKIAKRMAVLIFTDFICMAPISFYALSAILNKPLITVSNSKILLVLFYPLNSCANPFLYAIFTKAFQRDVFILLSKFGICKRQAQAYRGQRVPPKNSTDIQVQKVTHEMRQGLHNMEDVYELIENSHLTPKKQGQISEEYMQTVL
Procedure, shortened: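 Cells expressing human TSHR (HEK293) are dispensed in HBSS/HEPES containing 70 uM RO 20-1724, compound is added, then TSH at EC80 (4 nM final). Antibody in lysis buffer follows, 30 minutes at room temperature before HTRF detection.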

[16] = biological target: Thyrotropin-releasing hormone receptor (Homo sapiens) (UniProt P34981); assay: qHTS for Small Molecule Agonists and Allosteric Enhancers of Human TRH Receptor: Validation Screen for Agonists (AID 493127;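 active = calcium activation more than 3 SD above the typical response in the agonist read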;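 also: intracellular calcium rise by fluo-8 fluorescence before TRH EC20 addition; 0% is about no effect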); conditions: TRH receptor agonist cell assay; at 2 µM; stronger effect = higher value
Thyrotropin-releasing hormone receptor (Homo sapiens), sequence (P34981 whole entry, looked up): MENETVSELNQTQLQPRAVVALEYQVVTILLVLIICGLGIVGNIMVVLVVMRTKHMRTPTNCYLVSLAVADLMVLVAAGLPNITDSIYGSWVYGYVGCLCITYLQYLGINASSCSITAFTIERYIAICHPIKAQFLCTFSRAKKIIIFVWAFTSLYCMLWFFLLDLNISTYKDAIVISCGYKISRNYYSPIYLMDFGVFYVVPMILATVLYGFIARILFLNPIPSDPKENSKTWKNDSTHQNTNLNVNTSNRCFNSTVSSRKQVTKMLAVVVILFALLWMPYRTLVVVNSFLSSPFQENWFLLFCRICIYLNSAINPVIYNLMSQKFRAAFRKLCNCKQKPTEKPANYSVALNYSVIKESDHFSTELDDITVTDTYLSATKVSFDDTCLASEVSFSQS
Procedure, shortened: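 TRHR-expressing cells were plated overnight in serum-containing medium, then loaded with fluo-8 calcium dye at room temperature for 30 min–1.5 h. After a 10 s baseline, compound was pin-transferred and calcium fluorescence (ex 480/em 530) read kinetically for agonist response.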

[17] = biological target: Galactokinase (Homo sapiens) (UniProt P51570); assay: qHTS Validation Assay for Inhibitors of Human Galactokinase (GALK) (AID 493189); also: 0% is about no effect
Galactokinase (Homo sapiens), sequence (P51570 whole entry, looked up): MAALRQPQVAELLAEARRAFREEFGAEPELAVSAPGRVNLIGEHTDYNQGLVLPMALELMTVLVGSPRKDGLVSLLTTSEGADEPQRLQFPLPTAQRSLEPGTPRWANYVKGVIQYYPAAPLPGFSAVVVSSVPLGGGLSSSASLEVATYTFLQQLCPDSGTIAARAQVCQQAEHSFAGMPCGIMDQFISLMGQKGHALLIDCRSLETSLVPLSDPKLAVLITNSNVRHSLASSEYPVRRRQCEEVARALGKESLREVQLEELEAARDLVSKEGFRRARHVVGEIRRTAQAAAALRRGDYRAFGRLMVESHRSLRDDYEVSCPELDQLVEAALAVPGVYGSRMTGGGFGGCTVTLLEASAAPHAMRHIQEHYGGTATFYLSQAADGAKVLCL
Procedure, shortened: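 Compounds were pin-transferred into ATP buffer, then GALK-galactose mix was added (final 5 nM enzyme, 100 uM galactose, 35 uM ATP). After 1 h at room temperature, remaining ATP was measured luminescently.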

[18] = biological target: DNA dC->dU-editing enzyme APOBEC-3G (Homo sapiens) (UniProt Q9HC16); assay: qHTS for inhibitors of Vif-A3G interactions: Validation (AID 588379); also: 0% is about no effect
DNA dC->dU-editing enzyme APOBEC-3G (Homo sapiens), sequence (Q9HC16 whole entry, looked up): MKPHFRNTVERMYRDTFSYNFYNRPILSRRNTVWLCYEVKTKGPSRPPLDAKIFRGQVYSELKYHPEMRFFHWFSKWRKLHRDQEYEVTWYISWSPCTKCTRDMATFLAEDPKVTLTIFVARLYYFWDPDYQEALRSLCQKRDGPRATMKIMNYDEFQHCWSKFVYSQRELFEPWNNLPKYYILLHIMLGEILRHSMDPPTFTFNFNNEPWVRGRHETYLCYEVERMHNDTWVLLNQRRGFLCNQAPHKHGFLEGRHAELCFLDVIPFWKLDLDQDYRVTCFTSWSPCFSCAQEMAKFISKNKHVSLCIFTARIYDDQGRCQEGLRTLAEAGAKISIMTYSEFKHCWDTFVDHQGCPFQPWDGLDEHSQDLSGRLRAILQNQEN
Procedure, shortened: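 HeLa cells stably expressing Vif and A3G-eYFP, 700 cells/well, incubated overnight at 37 deg C, then exposed to compound overnight at 37 deg C. Inhibition of Vif-mediated degradation read as increased yellow fluorescence (Ex 488/Em 500-530) by laser-scanning cytometry.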

[19] = biological target: Voltage-gated inwardly rectifying potassium channel KCNH2 (Homo sapiens) (UniProt Q12809); assay: qHTS Assay for Small Molecule Inhibitors of the Human hERG Channel Activity (AID 588834);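 also: potency is read from the fitted curve at half-maximal effect; lower thallium flux fluorescence means stronger hERG block; nearly all actives have a fitted effect of over 50% in size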
Voltage-gated inwardly rectifying potassium channel KCNH2 (Homo sapiens), sequence (Q12809 whole entry, looked up): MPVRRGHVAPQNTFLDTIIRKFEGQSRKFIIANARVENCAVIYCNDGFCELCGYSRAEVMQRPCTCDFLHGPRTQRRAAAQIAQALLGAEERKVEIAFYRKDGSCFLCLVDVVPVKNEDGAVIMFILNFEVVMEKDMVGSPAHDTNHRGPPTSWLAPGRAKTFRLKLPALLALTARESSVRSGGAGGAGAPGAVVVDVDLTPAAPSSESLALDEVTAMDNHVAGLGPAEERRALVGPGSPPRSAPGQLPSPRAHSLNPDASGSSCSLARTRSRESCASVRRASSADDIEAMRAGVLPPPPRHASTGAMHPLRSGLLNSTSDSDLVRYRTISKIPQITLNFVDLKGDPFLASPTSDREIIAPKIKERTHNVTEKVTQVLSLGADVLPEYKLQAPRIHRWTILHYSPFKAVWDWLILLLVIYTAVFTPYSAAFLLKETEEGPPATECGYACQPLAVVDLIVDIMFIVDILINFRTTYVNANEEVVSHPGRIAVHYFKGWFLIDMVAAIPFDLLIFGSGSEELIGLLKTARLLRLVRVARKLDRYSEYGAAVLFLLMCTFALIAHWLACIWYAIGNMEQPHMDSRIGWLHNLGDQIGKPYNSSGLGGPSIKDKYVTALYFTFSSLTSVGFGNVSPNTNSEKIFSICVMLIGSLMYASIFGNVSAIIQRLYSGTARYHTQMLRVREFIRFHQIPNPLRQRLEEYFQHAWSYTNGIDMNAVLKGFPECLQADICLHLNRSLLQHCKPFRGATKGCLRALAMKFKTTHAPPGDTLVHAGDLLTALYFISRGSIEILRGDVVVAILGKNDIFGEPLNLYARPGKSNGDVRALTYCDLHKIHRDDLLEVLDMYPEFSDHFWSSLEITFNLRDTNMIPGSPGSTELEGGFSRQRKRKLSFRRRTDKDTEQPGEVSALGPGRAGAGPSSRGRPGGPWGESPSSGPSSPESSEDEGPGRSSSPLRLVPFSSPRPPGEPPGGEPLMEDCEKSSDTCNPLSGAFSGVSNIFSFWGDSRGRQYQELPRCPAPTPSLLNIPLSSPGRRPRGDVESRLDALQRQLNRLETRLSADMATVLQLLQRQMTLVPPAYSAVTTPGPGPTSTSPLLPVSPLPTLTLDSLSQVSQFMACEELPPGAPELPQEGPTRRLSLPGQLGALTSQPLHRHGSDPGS
Procedure, shortened: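 Measured: FluxOR fluorescence after thallium stimulation in U2OS cells transduced with hERG by baculovirus. Compounds pre-incubated around 10 min; medium Opti-MEM with 2% FCS. AC50 from Hill equation.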

[20] = Primary qHTS for small molecule stabilizers of the endoplasmic reticulum resident proteome: Secreted ER Calcium Modulated Protein (SERCaMP) assay (AID 1508630); also: % is scaled to controls: 0 for no effect and ±100 for the full control effect
Procedure, shortened: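 GLuc-SERCaMP-expressing SH-SY5Y cells, pretreated 16 h with compound, are challenged with thapsigargin to empty ER calcium stores; after 4 h, coelenterazine is added directly to the medium and luminescence is imaged.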

CC#CC(=O)Nc1cc2c(Nc3ccc(F)c(Cl)c3)ncnc2cn1
inactive: Potency [1]

FC(F)(F)c1cc(CO[C@H]2CCCN[C@H]2c2ccccc2)cc(C(F)(F)F)c1
inactive: Potency [2] > 46 µM | Potency [3] > 46 µM | Potency [4] | outcome [5] | Potency [6] | Potency [13] | Potency [14] | outcome [15] | activation [16] 2.81% | outcome [17] | Potency [18] | Potency [1] | Potency [20]
active: Potency [7] 7.94 µM | Potency [8] 11.2 µM | Potency [9] 11.2 µM | Potency [10] 11.2 µM | Potency [11] 7.08 µM | Potency [12] 12.6 µM | Potency [19] 8.91 µM
